Reference: PubChem BioAssay (NCATS)
Inconclusive results are not listed. Active and inactive are the calls of the source. Unless noted, the call rests on the fitted dose curve; in most records, active means well fitted cell-killing curve with a large enough effect; inconclusive means small, poorly fitted or top-dose-only effect; inactive means flat fitted curve, though single readings scatter.

Columns and labels:
[1] = Cell Viability - LYMP2-025 (AID 976);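 further: series mostly up to about 92 µM; plate controls were DMSO only for no effect and tetraoctylammonium bromide control for full effect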
Outline: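 Seed 2500 LYMP2-025 cells/well; 5 hr at 37 C; add compound; 24 hr at 37 C; add CellTiter-Glo; 30 min RT; read luminescence. AC50 from Hill-modelled concentration-response.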

[2] = Cell Viability - LYMP2-002 (AID 977);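 further: series mostly up to about 92 µM; plate controls were DMSO only for no effect and 92 µM tetraoctylammonium bromide for full effect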
Outline: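 Luminescent ATP readout (CellTiter-Glo, 30 min room temperature) after 24 h compound exposure at 37 C of a human lymphoblastoid line, 2500 cells/well. AC50 values derived by standard Hill fitting of qHTS concentration-response data.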

[3] = Cell Viability - LYMP2-006 (AID 978); further: series mostly up to about 92 µM; on the % scale 0 is the no-effect control and ±100 the full control effect; nearly all actives have a fitted effect of over 60% in size
Outline: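 qHTS, 1536-well; 2500 cells/well, 5 hr 37 C; cpd 24 hr 37 C; CellTiter-Glo 30 min RT; luminescence. Tetraoctylammonium bromide pos. ctrl. AC50 via Hill eqn.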

[4] = Cell Viability - LYMP2-007 (AID 979);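 further: cells exposed to compound for 24 h before reading; 0% = DMSO only and the negative end = 92 µM tetraoctylammonium bromide; nearly all actives have a fitted effect of over 60% in size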
Outline: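 Luminescent ATP signal (CellTiter-Glo) serves as the viability read-out after 24 hr compound treatment of lymphoblastoid cells in complete medium at 37 C. Concentration-response data were fitted to the Hill equation to give AC50 values.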

[5] = Cell Viability - LYMP2-008 (AID 980); further: on the % scale 0 is the no-effect control and ±100 the full control effect; nearly all actives have a fitted effect of over 60% in size
Outline: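 qHTS, human lymphoblastoid line, 2500 cells/well; 5 hr preincubation, 24 hr compound, 37 C. CellTiter-Glo ATP luminescence. AC50 via Hill equation. Tetraoctylammonium bromide positive control.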

[6] = Cell Viability - LYMP2-010 (AID 981); further: on the % scale 0 is the no-effect control and ±100 the full control effect; nearly all actives have a fitted effect of over 55% in size
Outline: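 Luminescent ATP signal (CellTiter-Glo) served as the viability read-out. Cells of the human lymphoblastoid line were treated with compound over a concentration range for 24 hours at 37 C, and AC50 values came from Hill-equation modeling.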

[7] = Cell Viability - LYMP2-012 (AID 982);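 further: cellular ATP by luciferase luminescence where a drop means cytotoxicity; cells exposed to compound for one day before reading; 0% = DMSO only and full loss = 92 µM tetraoctylammonium bromide; nearly all actives have a fitted effect of over 55% in size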
[8] = Cell Viability - LYMP2-014 (AID 983);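 further: series mostly up to about 92 µM; plate controls were DMSO only for no effect and 92 µM tetraoctylammonium bromide for full effect; nearly all actives have a fitted effect of over 50% in size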
Outline: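 Luminescent ATP signal (CellTiter-Glo, 30 min at room temperature) serves as the viability read-out after 24 hr compound exposure at 37 C. Cells were seeded at 2500 per well and settled 5 hr beforehand.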

[9] = Cell Viability - LYMP2-016 (AID 984); further: on the % scale 0 is the no-effect control and ±100 the full control effect; nearly all actives have a fitted effect of over 55% in size
Outline: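 qHTS, 1536-well: 2500 LYMP2-016 cells/well, 5 hr 37 C, compound added, 24 hr 37 C, CellTiter-Glo 30 min RT, luminescence. Tetraoctylammonium bromide positive control. AC50 via Hill fit.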

[10] = Cell Viability - LYMP2-018 (AID 985);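 further: plate controls were DMSO only for no effect and tetraoctylammonium bromide at 92 µM for full effect; nearly all actives have a fitted effect of over 50% in size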
Outline: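 Luminescent ATP signal (CellTiter-Glo, read after 30 min at room temperature) reports viable cells after 24 hr compound treatment at 37 C. Concentration-response data were fitted to the standard Hill equation for AC50.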

[11] = Cell Viability - LYMP2-020 (AID 986);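 further: series mostly up to about 92 µM; plate controls were DMSO only for no effect and tetraoctylammonium bromide at 92 µM for full effect; nearly all actives have a fitted effect of over 55% in size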
Outline: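 Luminescent ATP signal (CellTiter-Glo, 30 min at room temperature) is the read-out after 24 h compound treatment of lymphoblastoid cells at 37 C. AC50 values come from Hill-equation fits across concentrations.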

[12] = Cell Viability - LYMP2-024 (AID 988);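 further: plate controls were DMSO only for no effect and 92 µM tetraoctylammonium bromide for full effect; nearly all actives have a fitted effect of over 60% in size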
Outline: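 Steps: seed 2500 cells/well, 5 hr 37 C; add compound, 24 hr 37 C; add CellTiter-Glo, 30 min room temperature; read luminescence. AC50 derived by Hill modelling of concentration-dependent ATP loss.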

[13] = Cell Viability - LYMP2-026 (AID 989); further: on the % scale 0 is the no-effect control and ±100 the full control effect; nearly all actives have a fitted effect of over 50% in size
Outline: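 Luminescent ATP signal (CellTiter-Glo, 30 min room temperature) measures viable lymphoblastoid cells after 24 hr compound treatment at 37 C. Decreased ATP reflects acute toxicity; AC50 values come from Hill-equation modeling.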

[14] = Cell Viability - LYMP1-002 - Assay at 24 hr (AID 993); further: on the % scale 0 is the no-effect control and ±100 the full control effect
Outline: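 Cells plated 2500/well, 5 hr 37 C; compounds added, 24 hr 37 C; CellTiter-Glo added, 30 min RT; luminescence read. Tetraoctylammonium bromide positive control. Hill-equation AC50.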

[15] = qHTS Assay for Identification of Small Molecule Inducers of Hypoxia Response (AID 2120; active means well fitted curve in the direction sought with a large enough effect in the signal ratio, with a control signal flat, not every such curve was filed as active; the % refers to the signal ratio; further: 0% is about no effect)
Outline: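 ME-180 HRE-bla cells plated in Opti-MEM/0.5% dialyzed FBS, rested 4-5 h, then dosed with compound titrations by pin tool. After 17 h at 37 degrees C, CCF4 dye loaded 2.5 h at RT; 460/530 nm ratio gave %Activity and AC50.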

[16] = target: Estrogen receptor (Homo sapiens) (UniProt P03372); experiment: qHTS assay for small molecule agonists of estrogen receptor alpha signaling (AID 588514; calls by dose curve;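 further: 0% = vehicle only and 100% = reference agonist; nearly all actives have a fitted effect of over 70% in size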)
Estrogen receptor (Homo sapiens), sequence (P03372 whole entry, looked up): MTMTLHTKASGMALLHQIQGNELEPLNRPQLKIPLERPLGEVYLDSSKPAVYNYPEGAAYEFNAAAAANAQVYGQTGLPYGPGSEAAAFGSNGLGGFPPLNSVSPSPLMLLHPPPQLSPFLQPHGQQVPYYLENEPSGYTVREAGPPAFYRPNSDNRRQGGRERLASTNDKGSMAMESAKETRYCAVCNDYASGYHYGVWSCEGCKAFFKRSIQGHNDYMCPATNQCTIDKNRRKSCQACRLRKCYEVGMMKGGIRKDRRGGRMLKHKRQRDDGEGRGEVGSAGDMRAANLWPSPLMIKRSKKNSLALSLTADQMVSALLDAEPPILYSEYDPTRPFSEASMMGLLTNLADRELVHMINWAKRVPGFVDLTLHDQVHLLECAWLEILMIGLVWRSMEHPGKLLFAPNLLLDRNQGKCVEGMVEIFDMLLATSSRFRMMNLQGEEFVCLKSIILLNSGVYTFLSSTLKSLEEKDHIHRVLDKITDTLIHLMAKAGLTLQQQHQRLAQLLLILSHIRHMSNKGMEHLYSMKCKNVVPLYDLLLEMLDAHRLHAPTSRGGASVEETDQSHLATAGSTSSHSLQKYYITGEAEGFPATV
Outline: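 Cells were plated at 5000/well, incubated 4 hrs at 37 C, dosed with compound titration series, incubated 18 hrs at 37 C, loaded with CCF4 dye for 2 hrs at RT, then fluorescence was read.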

[17] = Cell Viability - LYMP2-022 (AID 987)
Outline: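 qHTS: human lymphoblastoid cells 2500/well; 5 hr 37 C; cpd added; 24 hr 37 C; CellTiter-Glo, 30 min RT; luminescence. AC50 via Hill fit; tetraoctylammonium bromide positive ctrl.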

[18] = Cell Viability - LYMP1-002 - Assay at 40 hr (AID 994)
Outline: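 Luminescent ATP signal served as the viability readout, with decreases taken as toxicity. Cells were treated with compounds across a concentration range for 40 hours at 37 C, and AC50 values came from standard Hill modeling.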

[19] = target: Androgen receptor (Homo sapiens) (UniProt P10275); experiment: qHTS assay for small molecule agonists of androgen receptor signaling (AID 588515; active means well fitted curve in the direction sought with a large enough effect in the signal ratio, with a control signal flat; the % refers to the signal ratio; further: on the % scale 0 is the no-effect control and ±100 the full control effect); details: AR-UAS-bla HEK293, beta-lactamase ratio, agonist 16 h; stronger effect = higher value
Androgen receptor (Homo sapiens), sequence (P10275 whole entry, looked up): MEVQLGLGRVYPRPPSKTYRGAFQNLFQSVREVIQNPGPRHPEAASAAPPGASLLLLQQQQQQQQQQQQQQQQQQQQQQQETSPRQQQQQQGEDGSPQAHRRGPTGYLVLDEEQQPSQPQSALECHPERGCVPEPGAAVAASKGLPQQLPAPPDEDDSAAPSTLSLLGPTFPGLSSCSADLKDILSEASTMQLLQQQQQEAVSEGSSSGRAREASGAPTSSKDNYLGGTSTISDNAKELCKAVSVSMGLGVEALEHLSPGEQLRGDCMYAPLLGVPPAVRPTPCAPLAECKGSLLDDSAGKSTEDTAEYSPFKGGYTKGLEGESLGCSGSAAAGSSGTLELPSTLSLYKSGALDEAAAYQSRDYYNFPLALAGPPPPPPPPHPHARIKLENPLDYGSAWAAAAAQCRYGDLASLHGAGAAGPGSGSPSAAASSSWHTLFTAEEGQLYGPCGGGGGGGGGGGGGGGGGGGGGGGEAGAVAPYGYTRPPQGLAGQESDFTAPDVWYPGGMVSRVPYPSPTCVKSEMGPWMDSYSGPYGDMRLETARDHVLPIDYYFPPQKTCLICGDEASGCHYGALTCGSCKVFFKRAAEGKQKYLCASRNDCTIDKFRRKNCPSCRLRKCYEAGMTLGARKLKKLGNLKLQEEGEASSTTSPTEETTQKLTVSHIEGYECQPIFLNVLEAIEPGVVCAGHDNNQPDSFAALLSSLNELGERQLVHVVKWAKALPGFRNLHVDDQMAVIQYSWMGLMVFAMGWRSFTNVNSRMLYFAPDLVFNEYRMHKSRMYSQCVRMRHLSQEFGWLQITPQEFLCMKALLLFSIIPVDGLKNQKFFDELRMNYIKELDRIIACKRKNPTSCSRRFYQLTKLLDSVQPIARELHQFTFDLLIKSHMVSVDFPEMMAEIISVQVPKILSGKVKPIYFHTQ
Outline: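 EC50 and efficacy came from Hill fits of titrations (up to 92 uM) normalized to 30 nM R1881 as 100% and DMSO as 0%. Compound exposure was 16 h at 37 C on AR-UAS-bla HEK293 cells, with a 405/460/530 nm CCF4 fluorescence read.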

Cc1cc(C)c(N)cc1C
inactive: Potency [1] | Potency [2] | Potency [3] | Potency [4] | Potency [5] | Potency [6] | Potency [7] | Potency [8] | Potency [9] | Potency [10] | Potency [11] | Potency [12] | outcome [13] | Potency [14] | outcome [15] | Potency [16]

CC(=O)c1ccccc1[N+](=O)[O-]
inactive: Potency [1] | Potency [2] | Potency [3] | Potency [5] | Potency [6] | Potency [7] | Potency [8] | Potency [9] | Potency [10] | Potency [11] | Potency [17] | Potency [12] | outcome [13] | Potency [14] | Potency [18] | outcome [15] | Potency [16]

C[C@@H]1CC2(OC[C@]3(C)O[C@H]23)O[C@H]2C[C@@]3(C)[C@@H]4CC[C@H]5C(C)(C)C(O[C@@H]6OC[C@@H](O)[C@H](O)[C@H]6O)CC[C@@]56C[C@@]46CC[C@]3(C)[C@@H]12 (stereo partly specified)
inactive: Potency [1] | Potency [2] | Potency [3] | Potency [4] | Potency [5] | Potency [7] | Potency [8] | Potency [9] | Potency [10] | Potency [17] | Potency [12] | outcome [13] | Potency [14] | Potency [18] | outcome [15] | Potency [16]

CCC(C)(C)C
inactive: Potency [1] | Potency [2] | Potency [3] | Potency [4] | Potency [6] | Potency [7] | Potency [9] | Potency [11] | Potency [17] | Potency [12] | outcome [13] | Potency [14] | Potency [18] | outcome [15] | Potency [16]

CC(N)CN (stereo unspecified)
inactive: Potency [1] | Potency [2] | Potency [3] | Potency [4] | Potency [5] | Potency [6] | Potency [7] | Potency [9] | Potency [10] | Potency [11] | Potency [17] | Potency [12] | outcome [13] | Potency [14] | Potency [18] | outcome [15] | Potency [16]

Nc1cc(Cl)c([N+](=O)[O-])cc1O
inactive: Potency [1] | Potency [2] | Potency [3] | Potency [4] | Potency [5] | Potency [6] | Potency [7] | Potency [8] | Potency [9] | Potency [10] | Potency [11] | Potency [17] | Potency [12] | outcome [13] | Potency [14] | Potency [18] | outcome [15] | Potency [16]

Cc1nc2ccc(Cl)cc2[nH]1
inactive: Potency [1] | Potency [2] | Potency [3] | Potency [4] | Potency [5] | Potency [6] | Potency [7] | Potency [8] | Potency [9] | Potency [10] | Potency [11] | Potency [17] | Potency [12] | outcome [13] | Potency [14] | Potency [18] | outcome [15] | Potency [16]

CCCOCC(C)OCC(C)O (stereo unspecified)
inactive: Potency [1] | Potency [2] | Potency [3] | Potency [4] | Potency [5] | Potency [6] | Potency [7] | Potency [8] | Potency [9] | Potency [10] | Potency [11] | Potency [17] | Potency [12] | outcome [13] | Potency [14] | Potency [18] | outcome [15] | activation [19] 12.1%

CC(=O)Nc1ccc(C)cc1
inactive: Potency [1] | Potency [2] | Potency [3] | Potency [4] | Potency [6] | Potency [7] | Potency [8] | Potency [9] | Potency [10] | Potency [11] | Potency [17] | Potency [12] | outcome [13] | Potency [14] | Potency [18] | outcome [15] | Potency [16]

Cc1ccc(C)c(N)c1
inactive: Potency [1] | Potency [2] | Potency [3] | Potency [4] | Potency [5] | Potency [6] | Potency [7] | Potency [8] | Potency [9] | Potency [11] | Potency [12] | outcome [13] | Potency [18] | outcome [15] | Potency [16]

O=C(O)c1ccccc1C(=O)O
inactive: Potency [1] | Potency [2] | Potency [3] | Potency [4] | Potency [5] | Potency [6] | Potency [7] | Potency [8] | Potency [9] | Potency [10] | Potency [11] | Potency [17] | Potency [12] | outcome [13] | Potency [14] | Potency [18] | outcome [15] | Potency [16]

O=[N+]([O-])c1cc(C(F)(F)F)ccc1Cl
inactive: Potency [1] | Potency [2] | Potency [3] | Potency [4] | Potency [5] | Potency [6] | Potency [7] | Potency [8] | Potency [9] | Potency [10] | Potency [11] | Potency [17] | Potency [12] | outcome [13] | Potency [14] | Potency [18] | outcome [15] | activation [19] 13.2%

O=C(O)c1ccc(Cl)c(Cl)c1
inactive: Potency [1] | Potency [2] | Potency [3] | Potency [5] | Potency [6] | Potency [7] | Potency [8] | Potency [9] | Potency [10] | Potency [11] | Potency [17] | Potency [12] | outcome [13] | Potency [14] | Potency [18] | outcome [15] | Potency [16]

CNc1ccc([N+](=O)[O-])cc1
inactive: Potency [1] | Potency [2] | Potency [3] | Potency [4] | Potency [5] | Potency [6] | Potency [7] | Potency [8] | Potency [9] | Potency [10] | Potency [11] | Potency [17] | Potency [12] | outcome [13] | Potency [18] | outcome [15] | Potency [16]

CC(=O)c1cc(C)oc1C
inactive: Potency [1] | Potency [2] | Potency [3] | Potency [4] | Potency [5] | Potency [6] | Potency [7] | Potency [8] | Potency [9] | Potency [10] | Potency [11] | Potency [17] | Potency [12] | outcome [13] | Potency [14] | Potency [18] | outcome [15] | activation [19] -1.32%

O=C1C=CCCC1
inactive: Potency [1] | Potency [2] | Potency [3] | Potency [4] | Potency [7] | Potency [9] | Potency [10] | Potency [11] | Potency [17] | Potency [12] | outcome [13] | Potency [14] | Potency [18] | outcome [15] | Potency [16]

O=C(Cl)c1ccccc1[N+](=O)[O-]
inactive: Potency [1] | Potency [2] | Potency [3] | Potency [4] | Potency [5] | Potency [6] | Potency [7] | Potency [8] | Potency [9] | Potency [10] | Potency [11] | Potency [17] | Potency [12] | outcome [13] | Potency [14] | Potency [18] | outcome [15] | activation [19] 6.98%

O=Cc1ccc(Cl)cc1
inactive: Potency [1] | Potency [2] | Potency [3] | Potency [4] | Potency [5] | Potency [6] | Potency [7] | Potency [8] | Potency [9] | Potency [10] | Potency [11] | Potency [17] | Potency [12] | outcome [13] | Potency [14] | Potency [18] | outcome [15] | activation [19] -1.22%
